Data as given in PubChem BioAssay AID1159580 (chemical genetic matrix, 2015).
Values joined by “and” are separate entries in the source; they are usually repeats but may differ in a detail not shown here. Equal values may be shown once. About 2,000 (36%) of roughly 5,500 compounds were called active. Inconclusive results (about 18%) are left out. Cut-off read from the data, not from the text of the source: active = normalized growth mostly below about 0.91 (no sharp cut-off); inconclusive = no clear call, values can overlap the other calls; inactive = mostly above about 0.92. This is one part of the list.

Test: chemical genetic growth profiling, strain panel (AID 1159580);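 note: tested at 20 µM; growth read once vehicle control cultures reached saturation at 30 °C; 1 = growth at the plate median or of vehicle wells; lower values mean less growth of the strain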
Conditions: S. cerevisiae deletion strains, growth OD

Measured: normalized growth

C=C1[C@H]2CC[C@@]3(C)[C@H](c4ccoc4)OC(=O)C[C@]13O[C@H]1C[C@H](O)C(C)(C)[C@H](CC(=O)OC)[C@]12C
inactive: locus YAL021C, strain ccr4, hits give low values 0.998 | locus YAL026C, strain drs2, hits give low values 1.05 | locus YAL030W, strain snc1, hits give low values 1.02 | locus YBL061C, strain skt5, hits give low values 1.02 | locus YBR009C, strain hhf1, hits give low values 1.01 | locus YBR021W, strain FUR4, hits give low values 0.985 | locus YBR023C, strain chs3, hits give low values 1.01 | locus YBR171W, strain sec66, hits give low values 1.02 | locus YBR229C, strain ROT2, hits give low values 0.999 | locus YBR231C, strain swc5, hits give low values 1.04 | locus YBR279W, strain paf1, hits give low values 1.02 | locus YCL011C, strain gbp2, hits give low values 1.01 | locus YCL016C, strain dcc1, hits give low values 1 | locus YCL029C, strain bik1, hits give low values 1.01 | locus YCL061C, strain MRC1, hits give low values 1.03 | locus YCL069W, strain vba3, hits give low values 1.02 | locus YCR088W, strain abp1, hits give low values 1.02 | locus YDL005C, strain med2, hits give low values 1.02 | locus YDL035C, strain GPR1, hits give low values 1 | locus YDL040C, strain nat1, hits give low values 1.02 | locus YDL074C, strain BRE1, hits give low values 0.99 | locus YDL101C, strain DUN1, hits give low values 1 | locus YDL134C, strain PPH21, hits give low values 1 | locus YDL185W, strain tfp1, hits give low values 1.03 | locus YDL192W, strain arf1, hits give low values 1.02 | locus YDR001C, strain nth1, hits give low values 1.02 | locus YDR069C, strain doa4, hits give low values 1.03 | locus YDR101C, strain arx1, hits give low values 1.01 | locus YDR137W, strain rgp1, hits give low values 0.975 | locus YDR159W, strain sac3, hits give low values 1.04 | locus YDR162C, strain NBP2, hits give low values 1.01 | locus YDR195W, strain ref2 1.03 | locus YDR297W, strain sur2, hits give low values 1.03 | locus YDR318W, strain mcm21, hits give low values 1.02 | locus YDR334W, strain swr1, hits give low values 1.02 | locus YDR335W, strain msn5, hits give low values 1.02 | locus YDR388W, hits give low values 1.02 | locus YDR392W, strain spt3, hits give low values 0.927 | locus YDR502C, strain sam2, hits give low values 1.02 | locus YEL003W, strain gim4, hits give low values 1.03 | locus YEL037C, strain rad23, hits give low values 1.01 | locus YEL061C, strain CIN8 (second series), hits give low values 1.02 | locus YEL061C, strain CIN8, hits give low values 0.998 | locus YER015W, strain faa2, hits give low values 1.03 | locus YER016W, strain bim1, hits give low values 1.02 | locus YER110C, hits give low values 1.02 | locus YER111C, strain swi4, hits give low values 1.03 | locus YER155C, strain BEM2 (second series), hits give low values 1.04 | locus YER155C, strain BEM2, hits give low values 1 | locus YER167W, strain BCK2, hits give low values 1 | locus YFR010W, strain ubp6, hits give low values 1.04 | locus YGL078C, strain dbp3, hits give low values 1.02 | locus YGL086W, strain mad1, hits give low values 1 | locus YGL167C, strain pmr1, hits give low values 1.02 | locus YGL173C, strain kem1, hits give low values 1.04 | locus YGL227W, strain vid30, hits give low values 1.03 | locus YGL240W, strain doc1, hits give low values 1.02 | locus YGL248W, strain PDE1, hits give low values 0.999 | locus YGL253W, strain hxk2, hits give low values 1.03 | locus YGR078C, strain PAC10, hits give low values 0.999 | locus YGR135W, strain pre9, hits give low values 1.02 | locus YGR252W, strain gcn5, hits give low values 1.02 | locus YHR013C, strain ard1, hits give low values 1 | locus YHR027C, strain rpn1, hits give low values 1.02 | locus YHR030C, strain SLT2, hits give low values 0.986 | locus YHR079C, strain IRE1 (second series), hits give low values 1.02 | locus YHR079C, strain IRE1, hits give low values 0.977 | locus YHR094C, strain hxt1, hits give low values 1.02 | locus YHR129C, strain ARP1, hits give low values 1.01 | locus YHR142W, strain chs7, hits give low values 1.01 | locus YHR200W, strain rpn10, hits give low values 1 | locus YIL066C, strain RNR3, hits give low values 1.01 | locus YIL073C, strain SPO22, hits give low values 1.07 | locus YIL125W, strain kgd1, hits give low values 1.01 | locus YIR030C, strain dcg1, hits give low values 1.02 | locus YJL092W, strain hpr5, hits give low values 1.03 | locus YJL095W, strain BCK1 (second series), hits give low values 1.02 | locus YJL095W, strain BCK1, hits give low values 1 and 0.979 | locus YJL115W, strain asf1, hits give low values 1.02 | locus YJL129C, strain trk1, hits give low values 1.02 | locus YJL134W, strain LCB3, hits give low values 1.01 | locus YJL154C, strain vps35, hits give low values 1.02 | locus YJL164C, strain tpk1, hits give low values 1 | locus YJL166W, strain qcr8, hits give low values 1.03 | locus YJL168C, strain set2, hits give low values 1.02 | locus YJL187C, strain SWE1 (second series), hits give low values 1 | locus YJR043C, strain POL32, hits give low values 0.991
